# Screen size: about 39,000 compounds; about 3,300 (8.5%) were called active. The entries come from a sample that favours actives as a whole.
# Test system: HepG2
# Assay: cytotoxicity call (relative viability < 0.9)
# Conditions: 10 µM
row,SMILES,cytotoxicity call
1,CCSC(=S)N[C@H]1CCS(=O)(=O)C1,inactive
2,C[C@@H]1CN([C@@H](C)CO)S(=O)(=O)c2ccc(-c3ccccc3F)cc2O[C@H]1CN(C)S(C)(=O)=O,inactive
3,COC(=O)CCc1c(c/2[nH]c1/C=C/1\N=C(/C=C/3\N=C(/C=C/4\N/C(=C2)[C@]2(C)[C@H](C(=O)OC)C(=CC=C42)C(=O)OC)C(=C3C=C)C)C(=C1CCC(=O)O)C)C,active
4,C#CC1(O)CCC2C3CCC4=CCCCC4C3CCC21C (configuration not stated),active
5,C[C@@H]1CN([C@H](C)CO)C(=O)Cc2cc(NC(=O)NC3CCCCC3)ccc2O[C@H]1CN(C)Cc1ccc(C(=O)Nc2ccccc2N)cc1,inactive
6,C[C@@H]1CCCCO[C@@H](CN(C)Cc2ccc(C(=O)O)cc2)[C@H](C)CN([C@@H](C)CO)C(=O)c2cc(NS(=O)(=O)c3cccs3)ccc2O1,inactive
7,C[C@@H]1CN([C@H](C)CO)C(=O)c2cccc(NS(C)(=O)=O)c2O[C@@H]1CN(C)C(=O)Nc1ccc(F)cc1,inactive
8,Cc1noc(C)c1NC(=O)N(C)C[C@H]1OCCCC[C@H](C)Oc2ccc(NS(=O)(=O)c3ccccc3)cc2C(=O)N([C@@H](C)CO)C[C@H]1C,inactive
9,COc1ccc(NC(=O)Nc2cccc3c2O[C@H](CN(C)Cc2ccc(C(=O)Nc4ccccc4N)cc2)[C@@H](C)CN([C@@H](C)CO)C3=O)cc1,inactive
10,CCCCCCCCCCCCC[N+](C)(C)Cc1ccccc1,active
11,C[C@H](CO)N1C[C@H](C)[C@@H](CN(C)CC2CCCCC2)Oc2c(NC(=O)Nc3ccc(C(F)(F)F)cc3)cccc2C1=O,inactive
12,COc1ccc([C@@H]([C@H](Cc2ccccc2)OC(C)=O)N2C[C@@H](NC(=O)C(Cl)(Cl)Cl)[C@@H]3[C@H]([C@@H]2Cc2ccccc2)N(C)O[C@H]3c2ccccc2)cc1,inactive
13,C[C@@H]1CN([C@H](C)CO)C(=O)c2ccccc2-c2ccccc2CO[C@@H]1CN(C)C(=O)Nc1ccccc1C(F)(F)F,inactive
14,C[C@H]1CN([C@@H](C)CO)C(=O)c2cc(NS(=O)(=O)c3cccs3)ccc2O[C@H]1CN(C)S(C)(=O)=O,inactive
15,C[C@H](CO)N1C[C@H](C)[C@@H](CN(C)S(=O)(=O)c2ccccc2)Oc2c(NC(=O)C3CC3)cccc2C1=O,inactive
16,Cc1[nH]c(/C=C2\C(=O)Nc3ccc(S(=O)(=O)Cc4c(Cl)cccc4Cl)cc32)c(C)c1C(=O)N1CCC[C@@H]1CN1CCCC1,active
17,C[C@H]1CN([C@@H](C)CO)C(=O)c2c(c3ccccc3n2C)-c2ccccc2CO[C@@H]1CN(C)S(C)(=O)=O,inactive
18,C[C@H](NC(=O)C[C@H]1C[C@H]2c3cc(NC(=O)Nc4ccc(C(F)(F)F)cc4)ccc3O[C@H]2[C@@H](CO)O1)c1ccccc1,inactive
19,CC(=O)Nc1cc2c(cc1N)OCCO2,inactive
20,O=C1N[C@H](Cc2c[nH]c3ccccc23)COC(=O)[C@@H](Cc2ccc(F)cc2)CCC=CC[C@@H]1CC(=O)N(CCO)Cc1ccccc1,inactive
21,C[C@H](CO)N1C[C@H](C)[C@H](CN(C)C(=O)Nc2cccc3ccccc23)Oc2c(NC(=O)Nc3ccc(F)cc3)cccc2C1=O,inactive

row,SMILES,cytotoxicity call
1,COc1ccc(NC(=O)Nc2ccc3c(c2)C(=O)N([C@@H](C)CO)C[C@@H](C)[C@@H](CN(C)Cc2ccc(Cl)c(Cl)c2)O3)cc1,inactive
2,C[C@@H]1CCCCO[C@H](CN(C)S(=O)(=O)c2cn(C)cn2)[C@H](C)CN([C@@H](C)CO)C(=O)c2cc(NC(=O)CCCN(C)C)ccc2O1,inactive
3,C[C@H]1CN([C@@H](C)CO)C(=O)c2cc(NC(=O)Nc3ccccc3)ccc2O[C@@H]1CN(C)Cc1ccc(Cl)c(Cl)c1,inactive
4,CC(C)NC(=O)Nc1ccc2c(c1)CC(=O)N([C@H](C)CO)C[C@H](C)[C@@H](CN(C)Cc1ccc(-c3ccccc3)cc1)O2,inactive
5,CCc1c(C(=O)OC)nnc2cc(C)nn12,inactive
6,O=C(C[C@@H]1CC[C@@H]2[C@H](COC[C@H](O)CN2S(=O)(=O)c2ccc(Cl)cc2)O1)NCCN1CCCCC1,inactive
7,C[C@@H]1CCCCO[C@H](CN(C)Cc2ccccc2)[C@H](C)CN([C@H](C)CO)C(=O)c2cc(NC(=O)Cc3ccccc3)ccc2O1,inactive
8,C[C@@H]1CN([C@H](C)CO)C(=O)c2cccc(NC(=O)Nc3ccc4c(c3)OCO4)c2O[C@@H]1CN(C)Cc1ccc(C(=O)Nc2ccccc2N)cc1,inactive
9,COc1ccc(S(=O)(=O)Nc2ccc3c(c2)C(=O)N([C@@H](C)CO)C[C@@H](C)[C@@H](CN(C)C(=O)Nc2cccc4ccccc24)O3)cc1,inactive
10,CC(C)NC(=O)N(C)C[C@@H]1OCCCC[C@H](C)Oc2ccc(NC(=O)Nc3ccc(C(F)(F)F)cc3)cc2C(=O)N([C@@H](C)CO)C[C@@H]1C,active
11,C[C@@H]1CN([C@@H](C)CO)C(=O)c2cccc(NC(=O)Nc3ccc(F)cc3)c2O[C@H]1CN(C)Cc1ccc(Cl)c(Cl)c1,active
12,COc1ccc(CN(C)C[C@H]2Oc3ccc(NC(=O)Nc4cccc5ccccc45)cc3CC(=O)N([C@H](C)CO)C[C@H]2C)cc1,active
13,COc1ccc(CN(C)C[C@H]2OCCCC[C@@H](C)Oc3ccc(NS(=O)(=O)c4ccc(OC)cc4)cc3C(=O)N([C@H](C)CO)C[C@@H]2C)cc1,inactive
14,COc1ccc(S(=O)(=O)Nc2ccc3c(c2)C(=O)N([C@@H](C)CO)C[C@H](C)[C@H](CN(C)S(=O)(=O)c2ccc(Cl)cc2)OCCCC[C@@H](C)O3)cc1,active
15,C[C@@H]1CCCCO[C@H](CN(C)S(C)(=O)=O)[C@@H](C)CN([C@@H](C)CO)C(=O)c2cc(N(C)C)ccc2O1,inactive
16,O=C(Nc1ccccc1)N1c2ccccc2CCc2ccccc21,inactive
17,COc1ccc(S(=O)(=O)N(C)C[C@@H]2Oc3ccc(NS(=O)(=O)c4c(C)noc4C)cc3C(=O)N([C@H](C)CO)C[C@@H]2C)cc1,active
18,C[C@@H]1CN([C@H](C)CO)C(=O)c2cc(NC(=O)CCCCCC(=O)Nc3ccccc3N)ccc2O[C@H]1CN(C)CC1CCCCC1,inactive
19,C[C@H]1CN([C@@H](C)CO)C(=O)c2cccc(NC(=O)c3cnccn3)c2O[C@@H]1CN(C)Cc1ccc(C(=O)O)cc1,inactive
20,COc1ccc(S(=O)(=O)Nc2ccc3c(c2)C(=O)N([C@@H](C)CO)C[C@@H](C)[C@@H](CN(C)Cc2ccc(Cl)c(Cl)c2)O3)cc1,active
21,C[C@H]1CN([C@@H](C)CO)C(=O)c2cc(NS(=O)(=O)c3cn(C)cn3)ccc2O[C@H]1CN(C)Cc1ccccc1,inactive

row,SMILES,cytotoxicity call
1,C[C@@H]1CN([C@H](C)CO)C(=O)c2cc(NC(=O)Cn3cnnn3)ccc2O[C@H]1CN(C)S(=O)(=O)c1cccs1,inactive
2,Nc1c(O)cccc1C(=O)O,inactive
3,COc1ccc(S(=O)(=O)N(C)C[C@H]2OCCCC[C@H](C)Oc3ccc(NC(=O)Nc4ccccc4)cc3C(=O)N([C@H](C)CO)C[C@@H]2C)cc1,inactive
4,COc1ccc(NC(=O)Nc2ccc3c(c2)CC(=O)N([C@H](C)CO)C[C@H](C)[C@@H](CN(C)Cc2ccc(-c4ccccc4)cc2)O3)cc1,inactive
5,Cc1noc(C)c1NC(=O)Nc1ccc2c(c1)C(=O)N([C@@H](C)CO)C[C@@H](C)[C@H](CN(C)Cc1ccc(Oc3ccccc3)cc1)O2,inactive
6,CN(C)C1CN(S(=O)(=O)CCC2CC2)C1,inactive
7,CCCNC(=O)[C@@]1(c2ccc([N+](=O)[O-])cc2)CC(=O)N(CC23CC4CC(CC(C4)C2)C3)[C@@H]1c1ccc(CO)cc1I,inactive
8,c1ccc(NC2CCCCC2)nc1,inactive
9,C[C@@H]1CN([C@@H](C)CO)C(=O)c2cc(C#CC3CCCC3)cnc2O[C@H]1CN(C)S(=O)(=O)c1cccc(F)c1,active
10,CC(=O)N[C@H]1C/C=C/C[C@@H](CC(=O)NCc2ccc(Cl)cc2)C(=O)NC[C@@H](c2ccccc2)OC1=O,inactive
11,C[C@H]1CN([C@@H](C)CO)C(=O)c2cc(NC(=O)C3CCCCC3)ccc2O[C@H]1CN(C)Cc1ccc(-c2ccccc2)cc1,active
12,C[C@H](CO)N1C[C@H](C)[C@H](CN(C)Cc2ccc(C(F)(F)F)cc2)Oc2ccc(NC(=O)Nc3ccc4c(c3)OCO4)cc2CC1=O,inactive
13,COc1ccc(NC(=O)Nc2ccc3c(c2)CC(=O)N([C@H](C)CO)C[C@@H](C)[C@@H](CN(C)CC2CCCCC2)O3)cc1,active
14,Cc1noc(C)c1NC(=O)Nc1ccc2c(c1)C(=O)N([C@@H](C)CO)C[C@H](C)[C@@H](CN(C)Cc1ccc3c(c1)OCO3)OCCCC[C@H](C)O2,inactive
15,CO[C@@H]1CN(C)C(=O)c2cc(NC(=O)NC(C)C)ccc2OC[C@H](C)N(Cc2ccc(-c3ccccn3)cc2)C[C@H]1C,inactive
16,Cc1cc(C(=O)Nc2cccc3c2O[C@H](CN(C)Cc2ccc4c(c2)OCO4)[C@@H](C)CN([C@H](C)CO)C3=O)n(C)n1,inactive
17,COc1ccc(S(=O)(=O)N(C)C[C@H]2OCCCC[C@@H](C)Oc3ccc(NC(=O)CCCCCC(=O)Nc4ccccc4N)cc3C(=O)N([C@H](C)CO)C[C@H]2C)cc1,inactive
18,Cc1ccc(S(=O)(=O)N(C)C[C@@H]2Oc3ccc(NC(=O)CCCN(C)C)cc3C(=O)N([C@H](C)CO)C[C@@H]2C)cc1,inactive
19,[O-][n+]1onc2c1CCc1c-2nn(-c2ccccc2)[n+]1[O-],inactive
20,C[C@H](CO)N1C[C@H](C)[C@@H](CN(C)S(=O)(=O)c2cccs2)Oc2ccc(NS(=O)(=O)c3cn(C)cn3)cc2CC1=O,inactive
